# Experimental data taken from PubChem BioAssay AID720553 (National Center for Advancing Translational Sciences (NCATS), 2013).
# In all, about 340,000 compounds went through this assay and about 3,300 (0.97%) were called active. Only a selection was taken, and actives are over-represented in it overall. Values without a mark were called inactive.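 The calls were made as follows: active = maximum activity change below -70%; inconclusive = maximum activity change from -70% to -50%; inactive = maximum activity change above -50%.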
# Tested on: Potassium voltage-gated channel subfamily H member 2, brain isoform KCNH2 3.1 (human)
# Test: qHTS for Inhibitors of KCHN2 3.1: Mutant qHTS
# Conditions: U2OS KCNH2 3.1, thallium flux FluxOr; stronger effect = lower value
# Procedure, shortened: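 Virally transduced U2OS (3.1 isoform, 4 h infection in dark at RT) → overnight 37 C → FluxOr + Red40 in HBSS/HEPES, 45 min → stimulation buffer, 2 min kinetic read → rate constant vs DMSO controls.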
# % is scaled to controls: 0 for no effect and ±100 for the full control effect.
row,SMILES,activity change
1,COc1ccc(NC(=O)C2=CC(c3ccc(OC)c(OC)c3)=NS(=O)(=O)N2C)cc1,-5.31%
2,Nc1cccc(OCCCCCOc2cccc(N)c2)c1,-1.75%
3,CCOC(=O)c1c(S(=O)(=O)Nc2ccc(CN3CCC(C)CC3)cc2)c(C)n(C)c1C,-4.58%
4,C[C@H](CO)N1C[C@H](C)[C@H](CN(C)C(=O)c2ccncc2)OCc2ccccc2-c2c(n(C)c3ccccc23)C1=O,-0.608%
5,C[C@@H]1CN([C@@H](C)CO)C(=O)c2cc(NS(C)(=O)=O)ccc2O[C@@H](C)CCCCO[C@H]1CN(C)C(=O)Nc1ccc2c(c1)OCO2,11.4%
6,Cc1ccc([C@H]2N[C@]3(CCCN(CC4CCCCC4)C3=O)[C@H]3C(=O)N(Cc4ccccc4)C(=O)[C@@H]23)cc1,-5.04%
7,O=C(Nc1ccc(N2CCCCC2)cc1)c1cc(S(=O)(=O)N2CCOCC2)ccc1F,-0.576%
8,C[C@H]1CN([C@@H](C)CO)C(=O)CCCn2cc(nn2)CO[C@@H]1CN(C)S(=O)(=O)c1ccc(-n2cccn2)cc1,5.9%
9,CC1CCN(CC(O)COc2ccc(C(=O)c3ccccc3)cc2)CC1 (stereo unspecified),-6.71%
10,COc1ccc(-c2nn(-c3ccccc3)cc2CN2CCCO2)c(F)c1,4.37%
11,O=C(Nc1cccc2ccccc12)NC1CC1,-0.285%
12,CCOC(=O)C1CCCN(S(=O)(=O)c2ccc(-n3cnnn3)c(C)c2)C1 (stereo unspecified),10.1%
13,CCc1cc(C(=O)c2ccc(OC)cc2)c(NC(=O)CN2CCN(C)CC2)s1,-103% (active)
14,CC1CCc2[nH]c3ccc(C(=O)N(C)CC(=O)Nc4cccc(F)c4)cc3c2C1 (stereo unspecified),13.3%
15,CCC(C)(C)n1nnnc1C(c1ccccc1OC)N1CCSCC1 (stereo unspecified),-86.1% (active)
16,COc1ccc(CCNC(=O)COC(=O)C2CC2C)cc1 (stereo unspecified),5.06%
17,CC[C@]1(C(=O)OC)[C@H]2C(=O)N(Cc3ccccc3)C(=O)[C@H]2[C@H]2CN=C(SCc3ccc(C#N)cc3)N21,4.34%
18,Cc1ccc(-n2c(SCC(=O)Nc3ccc4c(c3)OCO4)nnc2-c2ccoc2C)cc1,-79.7% (active)
19,O=C(Nc1ccncc1)c1c(F)cccc1F,-70.9% (active)
20,Cc1ccc(NC(=O)Cn2sc3ccccc3c2=O)cc1,8.97%
21,COc1cc2[nH]c(=O)n(Cc3ccc(C(=O)NC4CCN(Cc5ccccc5)CC4)cc3)c(=O)c2cc1OC,-8.47%
22,COc1cccc(CNC(=O)CCC2CCCN(Cc3ccc(OC(F)F)cc3)C2)c1 (stereo unspecified),-93.7% (active)

row,SMILES,activity change
1,CN(C)/C=C(/C(=O)c1ccccc1)S(=O)(=O)c1ccc(Cl)cc1,7.64%
2,CCOc1ccc(N(C)Cc2cc(=O)oc3ccc(OC)cc23)cc1,-0.899%
3,CCc1cc(-c2nnn(CCC3COCCO3)c2CC)ccc1-c1cn(Cc2ccc3ccccc3c2)nn1 (stereo unspecified),0.058%
4,CN(C)C1=NC[C@H](Cc2ccccc2)N1CCc1ccc(F)cc1,-104% (active)
5,COc1cccc(/C=N/NC(=O)C(=O)N2CCCC2)c1,-74.7% (active)
6,CCn1ccnc1CN(C)Cc1nc(-c2ccc3c(c2)OCO3)no1,-1.19%
7,O=C(O)CCCN1C(=O)c2ccccc2Sc2ncccc21,-3.66%
8,Cc1ccc(-c2ccc(C3=CC(=O)CC(C)(C)C3=O)cc2)cc1,-9.04%
9,COCCNC(=O)c1ccc(N2CCC3(CC2)OCCO3)c([N+](=O)[O-])c1,1.85%
10,C=CCn1c(C23CC4CC(CC(C4)C2)C3)n[nH]c1=S,-5.08%
11,CSC1=NN(c2ccccc2)CN(c2ccccc2)N1C,-1.49%
12,N#Cc1ccc(CN2CCN(CC(=O)Nc3ccccc3C(=O)NC3CC3)CC2)cc1,-103% (active)
13,Cc1ccc(S(=O)(=O)N2[C@@H](c3cccc(Cl)c3)C(C(=O)O)=CC[C@H]2c2ccc(Cl)c(Cl)c2)cc1,-2.17%
14,CC(=O)Nc1ccc(CN2CCC(Oc3ccc(C(=O)N4CCCC4)cc3)CC2)cc1,9.17%
15,CC[C@]1(C(=O)OC)[C@H]2C(=O)N(Cc3ccccc3)C(=O)[C@H]2[C@H]2CN=C(SCc3ccccc3)N21,14.7%
16,CCN(CC)C(=O)C1=C(C)N(Cc2ccc(C(C)(C)C)cc2)C(=O)C(CC(=O)NCc2cccc3ccccc23)C1 (stereo unspecified),-13.1%
17,CCC(=O)c1ccc(OCC(O)CN2CCN(c3cccc(C(F)(F)F)c3)CC2)cc1 (stereo unspecified),-77.4% (active)
18,O=C(COc1ccc([N+](=O)[O-])cc1Cl)Nc1ccc2[nH]c(=O)[nH]c2c1,-113% (active)
19,O=Nc1c(O)cc(O)c2ccccc12,4.37%
20,CCOc1ccc(NC(=O)CN2CCN(CC(=O)Nc3ccc(OC)cc3)CC2)cc1,-89.9% (active)
21,Cn1c(=N)n(CC(O)c2cccs2)c2ccccc21 (stereo unspecified),-1.02%
22,C/C(=C\c1ccco1)CN1CCC(N2CCC(C(=O)N3CCOCC3)CC2)CC1,-81.6% (active)

row,SMILES,activity change
1,Cc1ccc(C(=O)NNC(=O)c2cc3cc4ccccc4nc3s2)cc1,-14.6%
2,C[N+]1(CC(O)COc2ccccc2)CCN(C(=O)c2ccc([N+](=O)[O-])cc2)CC1 (stereo unspecified),-11.2%
3,CCCn1c(C(Cc2ccccc2)NC(=O)COC)nc2ccccc21 (stereo unspecified),-1.15%
4,CCC(C)NC(=O)c1ccc(N2CCC3(CC2)OCCO3)c([N+](=O)[O-])c1 (stereo unspecified),15.4%
5,C=CCOc1ccccc1CNn1c(C)n[nH]c1=S,3.24%
6,O=C(O)c1ccc(F)c(S(=O)(=O)Nc2ccccc2)c1,-0.905%
7,CCCc1ccc(OCC(O)CN2CCN(C(=O)OCC)CC2)cc1 (stereo unspecified),-6.68%
8,CCC1CCC2(CC1)NC(=O)N(CC(=O)Nc1ccc(OC)cc1)C2=O (stereo unspecified),10.2%
9,Cc1[nH]c2ccccc2c1C(=O)C(=O)NCc1nnnn1-c1cccc(F)c1,-6.04%
10,O=C(C1CCCO1)N1CCN(C(=O)C23CC4CC(CC(C4)C2)C3)CC1 (stereo unspecified),3.39%
11,Cc1cc2c3ccccc3[nH]c(=O)n2n1,-1.28%
12,NS(=O)(=O)c1ccc(-c2ccc(/C=C3\SC(=O)NC3=O)o2)cc1,14.4%
13,CCCCCCn1c(=O)n2n(c1=O)C[C@]1(OC(=O)NCc3ccc(OC)c(OC)c3)CN(S(=O)(=O)c3ccc(C)cc3)C[C@]1(O)C2,-6.76%
14,Cc1ccc(C(=O)N/C(=C/C=C/c2ccccc2)C(=O)NCc2ccco2)cc1,-38.2%
15,Cc1nn(-c2ncccn2)c2c1C(=O)CC(C)(C)C2Br (stereo unspecified),-151% (active)
16,Cc1ccc(-c2ccc(CN3C(C)C(=O)N(Cc4cn(CCC5OCCCO5)nn4)CCS3(=O)=O)cc2)cc1 (stereo unspecified),-4.85%
17,Cc1cc(C)c2cc(C#N)c(N3CCNCC3)nc2c1,15.5%
18,COc1ccc(-n2c(-c3ccc(Cl)cc3)n[nH]c2=S)c(OC)c1,-3.64%
19,O=C(Nc1cc(S(=O)(=O)N2CCOCC2)ccc1OCC(F)(F)F)c1ccc(N2CCCC2=O)cc1,-24.2%
20,N=c1n(Cc2ccc(Cl)cc2)c2ccccc2n1CC(O)c1ccco1 (stereo unspecified),-89.6% (active)
21,CCOC(=O)C1(CCOc2ccccc2)CCN(Cc2ccc(C#CCCO)cc2)CC1,-7.38%
22,Cc1ccc(C(=O)N[C@H](C(=O)N2CCN(c3ncccn3)CC2)C(C)C)cc1,5.87%

row,SMILES,activity change
1,O=C(CCN1CCN(C/C=C/c2ccccc2)CC1)Nc1ccccc1Cl,-111% (active)
2,CC(C)(C)C(=O)CN1C2=NCCN2c2ccccc21,7.56%
3,C[C@@H]1CN([C@@H](C)CO)S(=O)(=O)c2ccc(C#Cc3cccc(F)c3)cc2O[C@H]1CN(C)S(=O)(=O)c1cn(C)cn1,7.52%
4,NC(=O)Cc1nc2scc(-c3ccc(Cl)cc3)c2c(=O)[nH]1,-145% (active)
5,CCOc1ccc(CCNC(=O)COC(=O)c2ccc(C)c(S(=O)(=O)N3CCOCC3)c2)cc1OCC,11.9%
6,COC(=O)N(C)C[C@@H]1OCc2cnnn2CCCC(=O)N([C@@H](C)CO)C[C@@H]1C,5.22%
7,O[C@H]1CN(Cc2cccs2)[C@@H](c2ccc(Cl)cc2)C[C@@H]1n1cc(C2CC2)nn1,1.17%
8,C[C@H]1CN([C@@H](C)CO)S(=O)(=O)c2ccc(-c3cccc(F)c3)cc2O[C@@H]1CN(C)C,-7.52%
9,Cc1ccc(S(=O)(=O)N2CCOCC2)cc1NC(=O)c1ccncc1,0.781%
10,Cc1ccc(-n2c(SCC(=O)NCCC3=CCCCC3)nc3n[nH]c(C)c3c2=N)cc1Cl,-4.71%
11,C=CCOc1cccc(C2C(C(=O)c3ccc(C)o3)=C(O)C(=O)N2CCN2CCOCC2)c1 (stereo unspecified),-2.42%
12,CC(Oc1ccc(Cl)cc1)C(=O)OCC(=O)Nc1ncc(Cl)cc1Cl (stereo unspecified),-101% (active)
13,O=C(Cc1cccs1)Nc1nnc(C2CC2)s1,-217% (active)
14,CCN(CC)C(=O)C(C)N1c2cccc3cccc(c23)S1(=O)=O (stereo unspecified),-7.96%
15,CCOC(=O)c1c(C)[nH]c(C)c1C(=O)COC(=O)/C=C/c1cccc([N+](=O)[O-])c1,-1.51%
16,O[C@H]1C[C@H](c2ccc(Cl)cc2)N(Cc2cccs2)C[C@@H]1n1cc(C2CC2)nn1,8.43%
17,O=C(CCN1C(=O)c2ccccc2C1=O)Nc1cccc(F)c1,3.35%
18,COc1ccc2c(CN3CCN(S(=O)(=O)c4cccs4)CC3)cc(=O)oc2c1,-11.7%
19,c1ccc(CNCc2ccc(CNCc3ccccc3)cc2)cc1,1.02%
20,COCOCCn1cc(CN2CCS(=O)(=O)N(Cc3ccc(-c4ccc(OC)cc4)cc3)C(CC(C)C)C2=O)nn1 (stereo unspecified),-1.8%
